This is part of a sample that, as a whole, favours compounds with a hit. Of some 79,000 tested, about 15% had one in any assay. Activity calls are given as the source filed them. Cut-off read from the data, not from the text of the source: active = growth inhibition above about 70%; inactive = the rest.
Test: NCI Yeast Anticancer Drug Screen. Data for the mlh1 rad18 strain (AID 175)
Settings: S. cerevisiae mlh1 rad18 strain growth inhibition; at 50.0 µM; hits give high values
In short: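 Read-out is yeast growth inhibition, calculated against vehicle-only controls. The compound was applied to a strain engineered with DNA damage repair alterations.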

SMILES | growth inhibition
CC(C)CC(C)OC(=O)Cc1ccccc1 (centres undefined) | 31.2% (inactive)
CNC(=O)Oc1ccc(Br)cc1Br | 2.35% (inactive)
Fc1ccccc1N=C=S | 2.75% (inactive)
Cc1cc(C)c(C(=O)O)c(C)c1.[Hg] | 99.7% (active)
COc1ccccc1P(=S)(c1ccccc1)c1ccccc1 | 24.2% (inactive)
CC1CN1C1=C(Br)C(=O)C(N2CC2C)=C(Br)C1=O (centres undefined) | 79.8% (active)
Nc1ccc2c(c1)[O][Sn]([c]1ccccc1)([c]1ccccc1)[O]C2=O | 89.3% (active)
CCOC(=O)CNCCC1(CC)C(=O)NC(=O)NC1=O | -12.8% (inactive)
[N-]=[N+]=CC(=O)c1ccc(Cl)cc1 | 52.2% (inactive)
C[C@@H]1C[C@@H]2c3cccc4c3c(cn4CO)C[C@H]2N(C)C1 | 8.15% (inactive)
O=[N+]([O-])c1ccc(O)c(C=NCCN=Cc2cc([N+](=O)[O-])ccc2O)c1.[Ni+2] | -22.4% (inactive)
CC(C)OP(=O)(OCCCO)C(Cl)Cl (centres undefined) | 0.75% (inactive)
C1CC[N-]CC1.CN(C)P(=O)(N(C)C)N(C)C.OO.OO.[O]=[Mo] | 15.7% (inactive)
CCC1(CC)C(=O)NC(=O)[N]([Sn]([CH3])([CH3])[N]2C(=O)NC(=O)C(CC)(CC)C2=O)C1=O | -26.1% (inactive)
Cl.[O-]c1cccc2cccnc12.[O-]c1cccc2cccnc12.[O-]c1cccc2cccnc12.[O-]c1cccc2cccnc12.[Ti+4] | 84.6% (active)
CC(Cc1ccc2c(c1)OCO2)NCC(O)c1ccc(O)c(O)c1 (centres undefined) | 26.6% (inactive)
C[C@@]12CC/C(=N\OCC(=O)O)C=C1CC[C@H]1C2CC[C@]2(C)C1CC[C@H]2O (some centres undefined) | -14.7% (inactive)
NC(N)=NN(N=O)C1CCCCC1 | 5.8% (inactive)
S=C([SH2+])[SH2+].S=C([SH2+])[SH2+].[Pt+2].c1ccc(C[P+](c2ccccc2)(c2ccccc2)c2ccccc2)cc1 | -0.1% (inactive)
O=C1OC[C@@H]2Cc3c([nH]c4ccccc34)[C@@H](c3cc(O)c(O)c(O)c3)N12 | -51.6% (inactive)

SMILES | growth inhibition
COC(=O)CCSP(=S)(Oc1ccccc1)Oc1ccccc1 | 9.1% (inactive)
CC(C)CCCC(C)C1CCC2C3CC=C4CC([Se][As](C)C)CCC4(C)C3CCC12C (centres undefined) | -7.4% (inactive)
Oc1ccccc1/C=N/C(O)C(Cl)(Cl)Cl (centres undefined) | 30.6% (inactive)
CCOC(=O)COc1cc(Cl)c(S(=O)(=O)F)cc1Cl | 98% (active)
CCCCC(CC)COP(OCC(CC)CCCC)OCC(CC)CCCC (centres undefined) | -6.95% (inactive)
CCC(=O)[O-].CCC(=O)[O-].N.N.N.N.[Co+3].[O-][Cl+3]([O-])([O-])[O-] | -12.2% (inactive)
CCC1(CCNC(=O)CCl)C(=O)NC(=O)NC1=O | -8.6% (inactive)
COc1ccc(CC(C)=O)cc1OC | -5.9% (inactive)
CS(=O)(=O)C(Cl)Cl | 19.8% (inactive)
O=[N+]([O-])c1cc(Br)c(O)c(Br)c1 | 32.3% (inactive)
O=S(=O)(F)c1cccc(Cl)c1C[P+](c1ccccc1)(c1ccccc1)c1ccccc1 | 41.4% (inactive)
CC(C(=O)c1ccccc1)N(C)Cc1ccccc1 (centres undefined) | 17.1% (inactive)
CN1C(=O)C(=CN(C)c2ccccc2)C(=O)N(C)C1=O | -8.85% (inactive)
NC1(C(=O)O)CCCC1 | -28.1% (inactive)
Cc1nccc2c1[nH]c1ccccc12 | 2.3% (inactive)
CC(C)(C)NCC(COc1ccc([N+](=O)[O-])cc1)OP(c1ccccc1)c1ccccc1 (centres undefined) | 21.3% (inactive)
O/N=C(/C(=N/O)c1ccccc1)c1ccccc1.O/N=C(/C(=N/O)c1ccccc1)c1ccccc1.[Ni] | -14.8% (inactive)
NC(N)=N/N=C1\C(=O)N(c2cccc([N+](=O)[O-])c2)C(=O)C1C(=O)Nc1cccc([N+](=O)[O-])c1 (centres undefined) | -14.5% (inactive)
CC(=O)CCNC1(c2ccccc2)CCCCC1 | -2.9% (inactive)
